The supplement of paper PMC4371806
Over roughly 1,600 compounds, “plate-normalized OD600 growth (mean of duplicates)” has its median near 0.31; the lowest 2% begin near 0.23. Many of the other results were omitted from the sample, so the lowest values are more common in it than they were.

Test system: Escherichia coli BW25113
Assay: plate-normalized OD600 growth (mean of duplicates) (OD600 (normalized)); higher = more growth (less inhibition)
Details: 10 µM
Protocol: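 E. coli BW25113 in LB (100 µl, 96-well, no shaking) was exposed to 10 µM of each compound (here the ChemBridge subset of a ~30,000-member library) and grown at 37°C for 24 h or 15°C for 48 h, in duplicate. Growth was read as OD600 and the duplicate ODs were normalized across screening plates to correct plate-to-plate variation.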

SMILES	plate-normalized OD600 growth (temperature: 15°C, 48 h)	plate-normalized OD600 growth (temperature: 37°C, 24 h)
O=[N+]([O-])c1ccc2[nH]c3c(c2c1)CCCC3NC1CCN(CCc2ccccc2)CC1 (stereo not drawn)	0.249	0.578
Cc1ccc(-c2csc(Nc3ccc(F)cc3)n2)cc1C	0.218	0.604
Cc1ccc(C2C(C#N)=C(N)Oc3n[nH]c(C)c32)s1 (stereo not drawn)	0.246	0.658
C=CCOc1ccccc1CN1CCCN(C)CC1	0.217	0.595
COc1cc2c(cc1NC(=O)C(Cl)Cl)oc1ccccc12	0.232	0.619
Cc1ccc(C(C)NC(=O)c2ccccc2)c(C)c1 (stereo not drawn)	0.267	0.619
COc1cccc(N2CCN(CC3CC4C=CC3C4)CC2)c1 (stereo not drawn)	0.296	0.627
CN(Cc1ccccc1)C1CC(=O)N(c2ccc(C(=O)O)cc2)C1=O (stereo not drawn)	0.246	0.621
N#CCCS(=O)(=O)c1ccc(Br)cc1	0.258	0.63
CC(C)(C)C(=O)ON1C(=O)c2ccccc2C1=O	0.25	0.616
c1ccc2c(c1)CCN(Cc1ccncc1)C2	0.236	0.651
COc1ccc(NCc2ccc(Cl)cc2Cl)cc1OC	0.22	0.625
Cc1ccc(NC(=O)c2c(O)c3ccccc3[nH]c2=O)c(C)c1	0.27	0.648
CC1(C)CC(=O)C2=C(C1)Nc1ccccc1NC2c1ccc([N+](=O)[O-])s1 (stereo not drawn)	0.231	0.604
CN1CCCC1CCNC1CC2CCC1C2 (stereo not drawn)	0.299	0.637
Cc1ccccc1C(=O)N1CCCCC1CO (stereo not drawn)	0.294	0.624
CCOc1ccc(C(=O)c2ccc([N+](=O)[O-])cc2Cl)cc1	0.265	0.637
Fc1ccc(CN2CCN(c3ncccn3)CC2)cc1	0.253	0.629
COc1cccc(Nc2nc(-c3ccc(OC)c(F)c3)cs2)c1	0.245	0.609
Nc1ccc(Br)cc1-c1nc2ccccc2[nH]c1=O	0.254	0.608
Cc1[nH]nc2c1C(c1ccccc1I)C(C#N)=C(N)O2 (stereo not drawn)	0.233	0.613
Cc1nc(N)sc1-c1csc(Nc2ccc(O)cc2)n1	0.239	0.621

SMILES	plate-normalized OD600 growth (temperature: 15°C, 48 h)	plate-normalized OD600 growth (temperature: 37°C, 24 h)
CCN(C(=O)Cc1ccccc1)C1CCCCC1	0.221	0.606
O=C(COc1ccc(Cl)cc1Cl)Nc1ccc(C(=O)O)cc1	0.261	0.618
COc1ccccc1NS(=O)(=O)c1ccc(Cl)cc1	0.256	0.651
Cc1cc(C)n(C(=O)c2ccc(Cl)cc2)n1	0.256	0.636
O=[N+]([O-])c1ccc(CNC2CCCC2)cc1	0.254	0.621
CC(=O)N1CCC(NC2CCCCCC2)CC1	0.269	0.62
Cc1nonc1NC(=O)Nc1ccncc1	0.18	0.615
COc1ccc(N2C(=O)CC(N3CCN(c4ccc(F)cc4)CC3)C2=O)cc1 (stereo not drawn)	0.24	0.59
c1ccc(CN2C3=NCCCN3c3ccccc32)cc1	0.249	0.625
CCc1ccc(-c2csc(Nc3cccc(OC)c3)n2)cc1	0.222	0.604
CC1=C(C#N)C(c2ccc(N(C)C)cc2)C2=C(CCCC2=O)N1 (stereo not drawn)	0.248	0.638
O=C1c2cccc([N+](=O)[O-])c2C(=O)N1n1cnnc1	0.258	0.629
COc1cccc(OC)c1C(=O)N1CCN(Cc2cccc([N+](=O)[O-])c2)CC1	0.266	0.645
CCCn1c(SCCC(=O)O)nc2ccccc21	0.257	0.621
N#CC1=C(N)Oc2cc(N)ccc2C1c1ccc(Br)s1 (stereo not drawn)	0.262	0.636
CN1CCCN(Cc2cc(F)ccc2F)CC1	0.273	0.623
O=C(NC1C[C@@H]1c1ccccc1)[C@@H]1CC1c1ccccc1 (stereo partly drawn)	0.272	0.63
CC(C)(C)c1ccccc1OCCCSC#N	0.233	0.622
Cn1c2ccccc2c2nc3ccc([N+](=O)[O-])cc3cc21	0.249	0.639
O=C(Nc1cccc([N+](=O)[O-])c1)c1cc(S(=O)(=O)Nc2ccccc2)ccc1Cl	0.256	0.621
O=C(c1ccccc1[N+](=O)[O-])N1CCN(C(c2ccccc2)c2ccccc2)CC1	0.259	0.627
O=Cc1ccc(-c2ccc(Cl)c(C(=O)O)c2)o1	0.268	0.622

SMILES	plate-normalized OD600 growth (temperature: 15°C, 48 h)	plate-normalized OD600 growth (temperature: 37°C, 24 h)
CCSC1=C(C#N)C(c2ccc(Cl)cc2Cl)CC(=O)N1 (stereo not drawn)	0.255	0.65
CC(=O)c1c(C)[nH]n(-c2ccccc2)c1=O	0.252	0.618
N#Cc1c(N)nc2c(c1-c1ccco1)CCCCCC2	0.249	0.615
COc1ccccc1N1C(=O)CC(N2CCN(c3ccc([N+](=O)[O-])cc3)CC2)C1=O (stereo not drawn)	0.282	0.637
CCOc1ccc(Nc2nc(-c3ccc(CC(C)C)cc3)cs2)cc1	0.223	0.624
Cn1cc(/C=C/c2nc3ccccc3c(=O)[nH]2)c2ccccc21	0.248	0.604
CC1(C)CC(=O)C=C(Nc2ccc(F)c(F)c2)C1	0.247	0.617
N#CSc1cnc(NC2CCCCC2)s1	0.254	0.611
O=C(NC1CCCCCC1)c1ccc([N+](=O)[O-])cc1	0.212	0.629
CN1CCN(C(=O)CC(c2ccccc2)c2ccccc2)CC1	0.253	0.62
CCOc1ccc(NC(=O)CC2Nc3ccccc3NC2=O)cc1 (stereo not drawn)	0.273	0.648
CCN(CC)CCOc1ccccc1Br	0.233	0.621
Cc1ccccc1C(=O)Nc1ccc(Br)cc1	0.282	0.631
CCC1CCCCN1C(=O)c1cccc([N+](=O)[O-])c1C (stereo not drawn)	0.247	0.612
Nc1nc(-c2ccco2)nc(-c2ccco2)n1	0.272	0.646
O=C(O)c1ccc(NS(=O)(=O)c2cccc(C(=O)Nc3ccccc3)c2)cc1	0.245	0.603
CC1(C)CC(=O)c2c(CC3CC(=O)NC(=O)C3)noc2C1	0.222	0.614
O=[N+]([O-])c1ccccc1CNC1C2CC3CC(C2)CC1C3 (stereo not drawn)	0.238	0.612
COc1cccc(-c2nc(Cc3ccc(Cl)cc3)no2)c1	0.253	0.601
CSc1nc(C)c(C(C)=O)cc1C#N	0.244	0.621
O=C(Nc1ccc(Br)cc1)c1cccnc1	0.244	0.633
COc1ccc(CNC2C3CC4CC(C3)CC2C4)c(OC)c1 (stereo not drawn)	0.224	0.615

SMILES	plate-normalized OD600 growth (temperature: 15°C, 48 h)	plate-normalized OD600 growth (temperature: 37°C, 24 h)
O=C(c1ccc([N+](=O)[O-])o1)N1CCN(c2cccc(Cl)c2)CC1	0.212	0.611
COCc1cc(C)nc(NN)c1C#N	0.258	0.622
Cc1cc(=O)[nH]c2ccc([N+](=O)[O-])cc12	0.244	0.609
CCCN(CCO)Cc1ccccc1F	0.235	0.589
O=C(O)CSc1nccn1Cc1ccccc1	0.244	0.625
Cc1cc([N+](=O)[O-])nn1CC(=O)NCC(C)C	0.264	0.617
Clc1ccccc1N1CCN(Cc2ccc(Br)o2)CC1	0.245	0.606
COc1ccc(NC(=O)Nc2ccc(F)c(Cl)c2)cc1	0.283	0.58
Cc1nnc(Sc2ccc(C=O)o2)s1	0.227	0.604
C1CCCC(NCCN2CCCCC2)CCC1	0.234	0.588
CCc1ccccc1NS(=O)(=O)c1ccc(F)cc1	0.21	0.618
O=C(Nc1ccc(Oc2ccc(NC(=O)c3cccnc3)cc2)cc1)c1cccnc1	0.27	0.629
Cc1ccc(OCCCCc2c(C)n[nH]c2C)cc1	0.276	0.62
CC(=O)N1c2ccccc2NC2=C(C(=O)CC(C)(C)C2)C1c1cccn1C (stereo not drawn)	0.253	0.612
NC1CCCc2c1[nH]c1ccc([N+](=O)[O-])cc21 (stereo not drawn)	0.173	0.552
COc1cccc(NC(=O)c2ccncc2)c1	0.261	0.618
Cc1ccc(CN(C)CCc2ccccn2)cc1	0.272	0.619
N#Cc1ccc(-c2cccs2)[nH]c1=O	0.236	0.644
COc1ccc(-c2cn3ccccc3n2)cc1F	0.229	0.633
Cc1c(C(=O)NC2CCCC2)cccc1[N+](=O)[O-]	0.252	0.636
Fc1ccc(CN2CCN(c3ccccn3)CC2)c(F)c1	0.244	0.601
CCOc1ccc(-c2ncnn2-c2ccc([N+](=O)[O-])cc2)cc1	0.222	0.625

SMILES	plate-normalized OD600 growth (temperature: 15°C, 48 h)	plate-normalized OD600 growth (temperature: 37°C, 24 h)
O=C(O)CCCC(=O)Nc1ccc(Cl)c(Cl)c1	0.247	0.602
CN(C)c1ccc(CN2CCc3c([nH]c4ccccc34)C2)cc1	0.275	0.622
COc1cccc(NC(=O)c2cccc(I)c2)c1	0.244	0.596
CC1(C)CC(=O)C2=C(C1)Nc1ccccc1NC2c1ccc(Br)cc1 (stereo not drawn)	0.275	0.627
Cc1ccccc1OCCCCN1CCCCC1	0.265	0.623
CN1CCC(NCc2ccccc2F)CC1	0.212	0.645
COc1ccc(CN2CCCN(C)CC2)c(OC)c1	0.25	0.619
c1cncc(-c2nc3c4c5c(sc4ncn3n2)CCCC5)c1	0.261	0.628
CCN(CC)CCCOc1ccc(C)cc1	0.255	0.632
CC1=C(C#N)C(c2cccnc2)C2=C(CC(c3ccc(Cl)cc3)CC2=O)N1 (stereo not drawn)	0.225	0.623
NC(=O)CCC(=O)NC12CC3CC(CC(C3)C1)C2	0.227	0.599
O=C1c2ccccc2C(=O)N1c1nccs1	0.239	0.622
CCCCOc1ccc(CN2CCC(O)CC2)cc1	0.272	0.664
O=C1CCCc2c1nc(-c1ccccc1)n2O	0.272	0.662
Cc1ccc(S(=O)(=O)N(CC(=O)O)c2cccc(Cl)c2)cc1	0.268	0.636
O=C1c2ccccc2C(=O)C1c1nc2ccccc2[nH]1	0.269	0.667
CC1(C)CC(n2c(NN)nc3c(c2=O)C2(CCCCC2)Cc2ccccc2-3)CCO1 (stereo not drawn)	0.255	0.631
Cc1ccc(S(=O)(=O)CCSc2cccc(C(=O)Nc3ccccc3)c2)cc1	0.243	0.633
CCOC(=O)N1CCN(Cc2c(F)cccc2F)CC1	0.263	0.656
Cc1ccsc1CN1CCN(c2ccc([N+](=O)[O-])cc2)CC1	0.256	0.634
CC1CCCC(C)N1C(=O)Cc1ccccc1 (stereo not drawn)	0.233	0.611
